# Measured values taken from PubChem BioAssay (NCI).
# Values joined by “and” are separate entries in the source; they are usually repeats but may differ in a detail not shown here. Equal values may be shown once. Compounds without any hit were thinned out: in the full panel of roughly 79,000, 15% have a hit. More than one record can exist for a structure, and the calls need not agree. Active and inactive are the calls of the source. No stated cut-off is given here; in the data, active means growth inhibition above about 70%; inactive means the rest.
# Legend:
# [1] = NCI Yeast Anticancer Drug Screen. Data for the rad50EPP+ strain (AID 151);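 further: 0% = growth of vehicle-treated control cultures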; conditions: S. cerevisiae rad50 mutant strain, stronger effect = higher value
# Outline: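 rad50EPP+ yeast treated with test compounds. Readout: growth vs vehicle control.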
# [2] = NCI Yeast Anticancer Drug Screen. Data for the rad50 strain (AID 155);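 further: 0% = growth of vehicle-only cultures of the same strain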; conditions: S. cerevisiae rad50 strain growth inhibition, stronger effect = higher value
# Outline: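 Vehicle-treated cultures provide the reference for the growth inhibition reported for compound-exposed, repair-deficient yeast.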
# [3] = NCI Yeast Anticancer Drug Screen. Data for the mec2-1 strain (AID 157); conditions: S. cerevisiae mec2-1 strain, stronger effect = higher value
# Outline: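 Growth inhibition is read against vehicle-treated controls after compound exposure of the mec2-1 yeast strain, which is defective in DNA damage repair or cell cycle control.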
# [4] = NCI Yeast Anticancer Drug Screen. Data for the rad14 strain (AID 159);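 further: 0% = growth of vehicle-treated control cultures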; conditions: S. cerevisiae rad14 strain growth inhibition, stronger effect = higher value
# Outline: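 Inhibition of growth is reported for a repair-deficient yeast mutant following compound treatment, calculated relative to cultures that received vehicle.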
# [5] = NCI Yeast Anticancer Drug Screen. Data for the sgs1 mgt1 strain (AID 161);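 further: 0% = growth of cultures given vehicle only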; conditions: S. cerevisiae sgs1 mgt1 strain, stronger effect = higher value
# Outline: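 Growth of a repair-deficient yeast mutant was monitored after compound treatment and expressed as inhibition relative to vehicle-treated cultures.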
# [6] = NCI Yeast Anticancer Drug Screen. Data for the cln2 rad14 strain (AID 165);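 further: 0% = growth equal to vehicle treated cultures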; conditions: S. cerevisiae cln2 rad14 strain, stronger effect = higher value
# Outline: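 Growth inhibition, relative to vehicle-treated controls, is the read-out. The test organism is a yeast strain with defined genetic alterations, cln2 rad14.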
# [7] = NCI Yeast Anticancer Drug Screen. Data for the bub3 strain (AID 167); conditions: S. cerevisiae bub3 mutant strain, stronger effect = higher value
# Outline: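 Mutant yeast screening strain plus compound; vehicle-treated cultures serve as the 0% inhibition reference.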
# [8] = NCI Yeast Anticancer Drug Screen. Data for the wt2 strain (AID 169); conditions: S. cerevisiae wt2 strain growth inhibition, stronger effect = higher value
# Outline: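 Compound exposure of yeast; growth compared with vehicle controls; inhibition reported.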
# [9] = NCI Yeast Anticancer Drug Screen. Data for the mlh1 strain (AID 171);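 further: 0% = growth of vehicle-treated control cultures of the same strain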; conditions: S. cerevisiae mlh1 strain growth inhibition, stronger effect = higher value
# Outline: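 Compounds are applied to a genetically altered yeast strain, and its growth is compared with that of vehicle-treated cultures to give percent inhibition.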
# [10] = NCI Yeast Anticancer Drug Screen. Data for the sgs1 strain (AID 173);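 further: 0% = growth of vehicle-only control cultures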; conditions: S. cerevisiae sgs1 mutant, stronger effect = higher value
# Outline: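 Compounds applied to genetically altered yeast; growth compared with vehicle-treated cultures to give % inhibition.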
# [11] = NCI Yeast Anticancer Drug Screen. Data for the mlh1 rad18 strain (AID 175); conditions: S. cerevisiae mlh1 rad18 strain growth inhibition, stronger effect = higher value
# Outline: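 Cells of a genetically altered yeast strain, deficient in DNA damage repair, were treated with compound. Their growth was then compared with that of vehicle-treated cultures to give inhibition.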
# [12] = NCI Yeast Anticancer Drug Screen. Data for the rad18 strain (AID 177); conditions: S. cerevisiae rad18 mutant growth inhibition, stronger effect = higher value
# Outline: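 Compounds are applied to a repair-deficient yeast strain, and growth is compared with that of vehicle-treated cultures to give percent inhibition.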
# [13] = at 5.0 µM (retest, dose inferred, filed as 0.5)
# [14] = at 50.0 µM (retest, dose inferred, filed as 5.0)
compound,measurement,setting,value
Cc1cc(NC(=S)SCc2ccc(Cl)cc2)ccc1Cl,growth inhibition,[1]; at 1.2 µM,3% (inactive)
same,growth inhibition,[1]; at 3.7 µM,29% (inactive)
same,growth inhibition,[1]; at 11.0 µM,92% (active)
same,growth inhibition,[1]; at 33.0 µM,99% (active)
same,growth inhibition,[1]; at 100.0 µM,99% (active)
same,growth inhibition,[2]; at 1.2 µM,12% (inactive)
same,growth inhibition,[2]; at 3.7 µM,10% (inactive)
same,growth inhibition,[2]; [13],24% (inactive)
same,growth inhibition,[2]; at 11.0 µM,44% (inactive)
same,growth inhibition,[2]; at 33.0 µM,97% (active)
same,growth inhibition,[2]; [14],96% (active)
same,growth inhibition,[2]; at 50.0 µM,90.5% (active)
same,growth inhibition,[2]; at 100.0 µM,95% (active)
same,growth inhibition,[3]; at 1.2 µM,-3% (inactive)
same,growth inhibition,[3]; at 3.7 µM,6% (inactive)
same,growth inhibition,[3]; [13],0% (inactive)
same,growth inhibition,[3]; at 11.0 µM,29% (inactive)
same,growth inhibition,[3]; at 33.0 µM,98% (active)
same,growth inhibition,[3]; [14],97% (active)
same,growth inhibition,[3]; at 50.0 µM,92.5% (active)
same,growth inhibition,[3]; at 100.0 µM,98% (active)
same,growth inhibition,[4]; at 1.2 µM,-4% (inactive)
same,growth inhibition,[4]; at 3.7 µM,22% (inactive)
same,growth inhibition,[4]; at 11.0 µM,46% (inactive)
same,growth inhibition,[4]; at 33.0 µM,99% (active)
same,growth inhibition,[4]; at 100.0 µM,98% (active)
same,growth inhibition,[5]; [13],43% (inactive)
same,growth inhibition,[5]; [14],98% (active)
same,growth inhibition,[5]; at 50.0 µM,91.8% (active)
same,growth inhibition,[6]; [13],29% (inactive)
same,growth inhibition,[6]; [14],95% (active)
same,growth inhibition,[6]; at 50.0 µM,90.5% (active)
same,growth inhibition,[7]; at 1.2 µM,-4% (inactive)
same,growth inhibition,[7]; at 3.7 µM,-8% (inactive)
same,growth inhibition,[7]; [13],48% (inactive)
same,growth inhibition,[7]; at 11.0 µM,49% (inactive)
same,growth inhibition,[7]; at 33.0 µM,99% (active)
same,growth inhibition,[7]; [14],98% (active)
same,growth inhibition,[7]; at 50.0 µM,91.6% (active)
same,growth inhibition,[7]; at 100.0 µM,98% (active)
same,growth inhibition,[8]; at 1.2 µM,-5% (inactive)
same,growth inhibition,[8]; at 3.7 µM,20% (inactive)
same,growth inhibition,[8]; at 11.0 µM,56% (inactive)
same,growth inhibition,[8]; at 33.0 µM,98% (active)
same,growth inhibition,[8]; at 100.0 µM,99% (active)
same,growth inhibition,[9]; at 1.2 µM,-17% (inactive)
same,growth inhibition,[9]; at 3.7 µM,-8% (inactive)
same,growth inhibition,[9]; at 11.0 µM,27% (inactive)
same,growth inhibition,[9]; at 33.0 µM,98% (active)
same,growth inhibition,[9]; at 100.0 µM,98% (active)
same,growth inhibition,[10]; at 1.2 µM,-9% (inactive)
same,growth inhibition,[10]; at 3.7 µM,-22% (inactive)
same,growth inhibition,[10]; at 11.0 µM,38% (inactive)
same,growth inhibition,[10]; at 33.0 µM,98% (active)
same,growth inhibition,[10]; at 100.0 µM,98% (active)
same,growth inhibition,[11]; [13],11% (inactive)
same,growth inhibition,[11]; [14],96% (active)
same,growth inhibition,[11]; at 50.0 µM,90.6% (active)
same,growth inhibition,[12]; at 1.2 µM,13% (inactive)
same,growth inhibition,[12]; at 3.7 µM,35% (inactive)
same,growth inhibition,[12]; at 11.0 µM,69% (inactive)
same,growth inhibition,[12]; at 33.0 µM,98% (active)
same,growth inhibition,[12]; at 100.0 µM,96% (active)
COc1cccc2c1C(=O)c1c(O)c3c(c(O)c1C2=O)CC(O)(C(=O)CO)CC3OC1CC(N)C(O)C(C)O1 (stereo not drawn),growth inhibition,[2]; [13],13% (inactive) and 24% (inactive) and 34% (inactive)
same,growth inhibition,[2]; [14],13% (inactive) and 18% (inactive) and 91% (active)
same,growth inhibition,[3]; [13],7% (inactive) and 6% (inactive) and 14% (inactive)
same,growth inhibition,[3]; [14],8% (inactive) and 10% (inactive) and 58% (inactive)
same,growth inhibition,[5]; [13],7% (inactive) and 16% (inactive) and 25% (inactive)
same,growth inhibition,[5]; [14],0% (inactive) and 4% (inactive) and 71% (active)
same,growth inhibition,[6]; [13],2% (inactive) and 8% (inactive) and 23% (inactive)
same,growth inhibition,[6]; [14],1% (inactive) and 4% (inactive) and 53% (inactive)
same,growth inhibition,[7]; [13],10% (inactive) and 15% (inactive) and 18% (inactive)
same,growth inhibition,[7]; [14],13% (inactive) and 16% (inactive) and 76% (active)
same,growth inhibition,[11]; [13],-5% (inactive) and 20% (inactive) and 42% (inactive)
same,growth inhibition,[11]; [14],-1% (inactive) and 3% (inactive) and 94% (active)
CC(C)c1ccc(O)c(=O)cc1,growth inhibition,[2]; [13],6% (inactive) and 0% (inactive)
same,growth inhibition,[2]; [14],42% (inactive) and 28% (inactive) and -1% (inactive)
same,growth inhibition,[2]; at 50.0 µM,91.8% (active) and 92.7% (active) and 92.8% (active)
same,growth inhibition,[3]; [13],2% (inactive) and -1% (inactive)
same,growth inhibition,[3]; [14],50% (inactive) and 57% (inactive) and 7% (inactive)
same,growth inhibition,[3]; at 50.0 µM,93.8% (active) and 94.7% (active) and 94.6% (active)
same,growth inhibition,[5]; [13],4% (inactive) and 6% (inactive)
same,growth inhibition,[5]; [14],42% (inactive) and 31% (inactive) and 1% (inactive)
same,growth inhibition,[5]; at 50.0 µM,93.5% (active) and 94% (active) and 93% (active)
same,growth inhibition,[6]; [13],6% (inactive) and 5% (inactive) and -1% (inactive)
same,growth inhibition,[6]; [14],21% (inactive) and 15% (inactive) and 2% (inactive)
same,growth inhibition,[6]; at 50.0 µM,91.3% (active) and 90.5% (active) and 91.5% (active)
same,growth inhibition,[7]; [13],0% (inactive) and -1% (inactive) and -5% (inactive)
same,growth inhibition,[7]; [14],48% (inactive) and 56% (inactive) and -2% (inactive)
same,growth inhibition,[7]; at 50.0 µM,92.7% (active) and 93.3% (active) and 92.8% (active)
same,growth inhibition,[11]; [13],5% (inactive) and 6% (inactive) and 2% (inactive)
same,growth inhibition,[11]; [14],45% (inactive) and 43% (inactive) and -2% (inactive)
same,growth inhibition,[11]; at 50.0 µM,91.2% (active) and 92.4% (active) and 92.1% (active)
